Laboratory results as given in PubChem BioAssay (NCATS).
Records with an inconclusive call do not appear. Where a call stands in place of a potency, no number is given. The source made the active and inactive calls. Calls come from the whole dose curve; as a rule, active = well fitted curve in the direction sought with a large enough effect; inconclusive = small, poorly fitted or top-dose-only effect, or another doubt; inactive = no such curve, though single readings can be large; an effect the other way counts as inactive or inconclusive.

Columns and labels:
[1] = molecular target: Metallo-beta-lactamase type 2 (Klebsiella pneumoniae) (UniProt C7C422); assay: qHTS to identify inhibitors of the New Delhi Metallo-beta-lactamase (NDM): assay validation screen against the NCATS LOPAC Collection (AID 1794843);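 note: nitrocefin turnover by NDM-1 measured as 485 nm absorbance at plateau; series mostly up to about 38 µM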
Metallo-beta-lactamase type 2 (Klebsiella pneumoniae), sequence (C7C422 whole entry, looked up): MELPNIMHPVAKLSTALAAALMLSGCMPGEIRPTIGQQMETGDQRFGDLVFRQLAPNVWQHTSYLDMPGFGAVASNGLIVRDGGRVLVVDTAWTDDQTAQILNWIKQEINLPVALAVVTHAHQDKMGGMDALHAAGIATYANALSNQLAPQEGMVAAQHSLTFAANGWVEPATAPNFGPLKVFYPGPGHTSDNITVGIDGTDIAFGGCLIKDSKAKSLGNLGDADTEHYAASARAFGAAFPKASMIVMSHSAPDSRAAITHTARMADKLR
Method in brief: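 Enzyme 2 nM final, 50 mM HEPES pH 7.0, 1 uM ZnSO4, 0.01% Tween20; cpds in DMSO, preincub w/ enzyme; + nitrocefin (50 uM stock); A485 at plateau; no-enzyme column as blank.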

[2] = molecular target: Glutathione peroxidase 1 (Homo sapiens) (UniProt P07203); assay: Primary qHTS Assay for Inhibitors of Recombinant Selenoprotein Glutathione Peroxidase 1 (GPX1) (AID 1845191); note: nearly all actives have a fitted effect of over 65% in size
Glutathione peroxidase 1 (Homo sapiens), sequence (P07203 whole entry, looked up): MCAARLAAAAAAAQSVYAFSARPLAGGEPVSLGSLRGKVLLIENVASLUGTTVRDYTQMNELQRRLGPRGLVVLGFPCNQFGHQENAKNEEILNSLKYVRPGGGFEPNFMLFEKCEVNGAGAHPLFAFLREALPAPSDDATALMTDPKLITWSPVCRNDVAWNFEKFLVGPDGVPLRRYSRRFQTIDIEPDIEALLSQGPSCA
Method in brief: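 10 nM GPX1 + cpd, 30 min RT; start w/ 1 mM GSH, 0.5 mM cumene hydroperoxide, 0.5 mM NADPH, 100 nM GR, 0.01% BSA; buffer 50 mM Tris-HCl pH 7.5, 2 mM EDTA, 150 mM NaCl; Fl 340/450, 0 & 15 min.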

[3] = molecular target: Phospholipid hydroperoxide glutathione peroxidase GPX4 (Homo sapiens) (UniProt P36969); assay: Primary qHTS Assay for Inhibitors of Recombinant Selenoprotein Glutathione Peroxidase 4 (GPX4) (AID 1845192); note: nearly all actives have a fitted effect of over 65% in size; note: potency is the fitted concentration of half-maximal effect
Phospholipid hydroperoxide glutathione peroxidase GPX4 (Homo sapiens), sequence (P36969 whole entry, looked up): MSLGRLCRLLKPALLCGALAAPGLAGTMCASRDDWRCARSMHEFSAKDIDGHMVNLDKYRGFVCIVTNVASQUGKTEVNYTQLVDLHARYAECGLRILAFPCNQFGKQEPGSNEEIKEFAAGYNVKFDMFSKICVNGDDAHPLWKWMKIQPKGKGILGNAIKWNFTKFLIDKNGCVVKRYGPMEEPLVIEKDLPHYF
Method in brief: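 NADPH consumption, followed by fluorescence at 340/450 nm between 0 and 15 min, reports GPX4 activity via coupled glutathione reductase (100 nM). Enzyme 200 nM was pre-exposed to compound 30 min; 0.5 mM cumene hydroperoxide and 1 mM GSH served as substrates.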

| SMILES | Potency [1] | Potency [2] | Potency [3] |
| --- | --- | --- | --- |
| OC[C@H]1O[C@@H](n2cnc3cncnc32)[C@H](O)[C@@H]1O | inactive | inactive | inactive |
| CCCN(CCc1ccccc1)C1CCc2c(O)cccc2C1 (stereo not given) | inactive | inactive | inactive |
| Nc1ncnc2c1c(-c1ccc(Oc3ccccc3)cc1)cn2C1CCCC1 | inactive | inactive | inactive |
| CC(C)(C)c1ccc(/C=C/C(=O)Nc2ccc3c(c2)OCCO3)cc1 | inactive | inactive | inactive |
| Cn1c(=O)[nH]c2ncn(C)c2c1=O | inactive | inactive | inactive |
| NCC(O)(CS(=O)(=O)O)c1ccc(Cl)cc1 (stereo not given) | inactive | inactive | inactive |
| CCCCS(=N)(=O)CC[C@H](N)C(=O)O (stereo not given in full) | inactive | inactive | inactive |
| O=C(O)/C(=C/c1c(C(=O)O)[nH]c2cc(Cl)cc(Cl)c12)c1ccccc1 | inactive | inactive | inactive |
| CCCCCCCCCCC(C)(C)C(=O)Nc1c(OC)cc(OC)cc1OC | inactive | inactive | inactive |
| O=c1[nH]c(=O)c2nc3ccccc3nc2[nH]1 | inactive | inactive | inactive |
| CSC(N)=NCCC[C@H](N)C(=O)O | inactive | inactive | inactive |
| CCN(c1nc(N)c(C(=O)N=C(N)N)nc1Cl)C(C)C | inactive | inactive | inactive |
| NCCS(=O)O | inactive | inactive | inactive |
| CN(CC[C@@H](Oc1ccc(C(F)(F)F)cc1)c1ccccc1)CC(=O)O | inactive | inactive | inactive |
| O=c1onc2cnc3ccccc3n12 | inactive | inactive | inactive |
| CC(=O)O[C@H]1CC2(C)[C@@H](C[C@@H](O)[C@H]3[C@@]4(C)CC[C@@H](O)[C@@H](C)[C@@H]4CC[C@@]32C)C1=C(CCC=C(C)C)C(=O)O (stereo not given in full) | inactive | inactive | inactive |
| NCCCNCCCCNCCCN | inactive | inactive | inactive |
| COc1ccc2c(c1)c(CC(=O)O)c(C)n2C(=O)c1ccccc1 | inactive | inactive | inactive |
| Nc1nc2c(cnn2CCc2ccccc2)c2nc(-c3ccco3)nn12 | inactive | inactive | inactive |
| CCCCC[C@H](CC(=O)NO)C(=O)N[C@H](C(=O)N1CCC[C@H]1CO)C(C)C | inactive | inactive | inactive |
| CCCCCC[C@@H]([C@@H](C)O)n1cnc2c(N)ncnc21 | inactive | inactive | inactive |
| O=c1[nH]c2ccccc2c2ccccc12 | inactive | inactive | inactive |
| CC(=O)SC1CC2=CC(=O)CC[C@]2(C)C2CC[C@@]3(C)C(CC[C@@]34CCC(=O)O4)C12 (stereo not given in full) | inactive | inactive | inactive |

| SMILES | Potency [1] | Potency [2] | Potency [3] |
| --- | --- | --- | --- |
| CCCCCCCCCCCCCCCCCCOC[C@H](COP(=O)([O-])OCC[N+](C)(C)C)OC | inactive | inactive | inactive |
| CC(=O)[C@H]1CCC2C3CC=C4C[C@@H](OS(=O)(=O)O)CC[C@]4(C)C3CC[C@@]21C (stereo not given in full) | inactive | inactive | inactive |
| Cc1nc2c(OCc3ccccc3)cccn2c1CC#N | inactive | inactive | inactive |
| CC(N)(C(=O)O)c1ccc(C(=O)O)cc1 (stereo not given) | inactive | inactive | inactive |
| NC(N)=NC(N)=Nc1ccccc1 | inactive | inactive | inactive |
| NC(=O)CC[C@H](N)C(=O)O | inactive | inactive | inactive |
| CNC(=O)c1cc2c(cn1)[nH]c1ccccc12 | inactive | inactive | inactive |
| CC(N)(Cc1ccc(O)cc1)C(=O)O (stereo not given) | inactive | inactive | inactive |
| N=C(N)SCCN | inactive | inactive | inactive |
| S=C(S)N1CCCC1 | inactive | inactive | inactive |
| Oc1ccc(/C=C/c2ccc(/C=C/c3ccc(O)cc3)c(Br)c2)cc1 | inactive | inactive | inactive |
| CCCCOC(=O)NS(=O)(=O)c1sc(CC(C)C)cc1-c1ccc(Cn2c(CC)nc3c(C)cc(C)nc32)cc1 | inactive | inactive | inactive |
| CC(=O)N[C@@H](Cc1c[nH]c2ccccc12)C(=O)OCc1cc(C(F)(F)F)cc(C(F)(F)F)c1 | inactive | inactive | inactive |
| Cc1nc(N=Nc2ccc(S(=O)(=O)O)cc2S(=O)(=O)O)c(COP(=O)(O)O)c(C=O)c1O | inactive | inactive | inactive |
| N#Cc1cc([N+](=O)[O-])c2sc(C(N)=O)[n+]([O-])c2c1 | inactive | inactive | inactive |
| CCCCOc1cc(CC2CNC(=O)N2)ccc1OC (stereo not given) | inactive | inactive | inactive |
| C[C@H](O)C(=O)C1=Nc2c(nc(N)[nH]c2=O)NC1 | inactive | inactive | inactive |
| C=CC[C@H](N)C(=O)O | inactive | inactive | inactive |
| Cn1cc(C(=O)OCC2CCN(CCNS(C)(=O)=O)CC2)c2ccccc21 | inactive | inactive | inactive |
| O=C(O)CCC/C=C\C[C@@H]1[C@@H](/C=C/[C@H](O)C2Cc3ccccc3C2)[C@@H](F)C[C@@H]1O | inactive | inactive | inactive |
| COc1ccc2c(c1)CCC1C2CC[C@@]2(C)C1CC[C@@H]2NCCCCCCN1C(=O)C=CC1=O (stereo not given in full) | inactive | inactive | inactive |
| O=C(O)Cc1c[nH]c2ccc(O)cc12 | inactive | inactive | inactive |
| O=C(O)c1cc(=O)cc(C(=O)O)[nH]1 | inactive | inactive | inactive |

| SMILES | Potency [1] | Potency [2] | Potency [3] |
| --- | --- | --- | --- |
| OC[C@H]1NC[C@@H](O)[C@@H]1O | inactive | inactive | inactive |
| C=C1C[C@@]23CC[C@H]4[C@@](C)(CCC[C@@]4(C)C(=O)O)[C@@H]2CC[C@]1(O)C3 | inactive | inactive | inactive |
| O=C(O)C1=CCCNC1 | inactive | inactive | inactive |
| Oc1ccc(Cn2cc[nH]c2=S)cc1 | inactive | inactive | inactive |
| O=C(O)C1CCCNC1 (stereo not given) | inactive | inactive | inactive |
| NC(N)=[N+]1CCc2ccccc2C1 | inactive | inactive | inactive |
| CNc1cc(NS(=O)(=O)c2ccc(N)cc2)nc(NC)n1 | inactive | inactive | inactive |
| O=C(O)C1=CCNCC1 | inactive | inactive | inactive |
| Nc1ncnc2c1nc(Sc1ccc(Cl)cc1)n2[C@H]1OC2COP(=O)(O)O[C@@H]2C1O (stereo not given in full) | inactive | inactive | inactive |
| N[C@H](C(=O)O)[C@H]1C[C@@H]1C(=O)O | inactive | inactive | inactive |
| N[C@@H](CS(=O)O)C(=O)O | inactive | inactive | inactive |
| OC1(c2ccc(Cl)cc2)CCN(Cc2c[nH]c3ccccc23)CC1 | inactive | inactive | inactive |
| O=C(O)C1CCNCC1 | inactive | inactive | inactive |
| CC(N)=NCCCC[C@@H](N)C(=O)O | inactive | inactive | inactive |
| OCC1NCC(O)C(O)C1O (stereo not given) | inactive | inactive | inactive |
| NC1(C(=O)O)CCCCC1 | inactive | inactive | inactive |
| Cc1cccc(C2CN(C)CCc3c2cc(O)c(O)c3Cl)c1 (stereo not given) | inactive | inactive | inactive |
| NC(=O)CNCCC(c1ccccc1)c1ccccc1 | inactive | inactive | inactive |
| O=c1ccc2c(OCCCCc3ccccc3)c3ccoc3cc2o1 | inactive | inactive | inactive |
| CC1=C(C(=O)O)N2C(=O)[C@@H](NC(=O)C(N)C3=CCC=CC3)[C@H]2SC1 (stereo not given in full) | inactive | inactive | inactive |
| CCC(=O)N1CCN(C(=O)c2ccccc2)CC1 | inactive | inactive | inactive |
| CN(C)S(=O)(=O)c1ccc2c(c1)/C(=C/c1cc3c([nH]1)CCCC3)C(=O)N2 | inactive | inactive | inactive |
| CC(C)[C@@H]1CC[C@@H](C)C[C@@H]1P(=O)(c1ccccc1)c1ccccc1 | inactive | inactive | inactive |

| SMILES | Potency [1] | Potency [2] | Potency [3] |
| --- | --- | --- | --- |
| O=[N+]([O-])c1cccc2c(Br)[nH]nc12 | inactive | inactive | inactive |
| NC(=Nc1ccccc1)NC(=O)c1nc(Cl)c(N)nc1N | inactive | inactive | inactive |
| N[C@H](C(=O)O)[C@H](Cc1ccccc1)C(=O)O |  | inactive | inactive |
| O=C(N[C@@H](Cc1ccccc1)C(=O)CCl)OCc1ccccc1 |  | inactive | inactive |
| c1ccc(C2CN3CCSC3=N2)cc1 (stereo not given) | inactive | inactive | inactive |
| N=C(N)c1ccc(OCCCCCOc2ccc(C(=N)N)cc2)cc1 (tested in a mixture with another compound) |  | inactive | inactive |
| C=CC1(C)CC(=O)C2(O)C(C)(O1)C(OC(C)=O)C(O)C1C(C)(C)CCC(O)C12C (stereo not given) |  | inactive | inactive |
| N#CC(=C(\N)Sc1ccccc1N)/C(C#N)=C(/N)Sc1ccccc1N | inactive |  | inactive |
| CCCn1c(=O)c2[nH]c(C3CCCC3)nc2n(CCC)c1=O | inactive | inactive | inactive |
| O=C(O)/C=C/c1cnc[nH]1 |  | inactive | inactive |
| CC(=O)/C(C)=N/O |  | inactive | inactive |
| CC(C)NC[C@H](O)COc1cccc2ccccc12 |  | inactive | inactive |
| O=c1cc(-c2ccccc2)[nH]c2nc(Cl)ccc12 |  | inactive | inactive |
| O=c1[nH]c2cc(Cl)ccc2c(O)c1-c1ccc(Oc2ccccc2)cc1 | inactive | inactive | inactive |
| CC(=O)NCCc1c[nH]c2ccc(O)cc12 | inactive | inactive | inactive |
| O=S(=O)(c1cccc2c(Cl)cccc12)N1CCCNCC1 | inactive | inactive | inactive |
| N[C@@H](CCC(=O)N[C@H](CSN=O)C(=O)NCC(=O)O)C(=O)O |  | inactive | inactive |
| CSc1nc(N)c2ncn([C@@H]3O[C@H](COP(=O)(O)OP(=O)(O)O)C(O)[C@H]3O)c2n1 (stereo not given in full) |  | inactive | inactive |
| O=c1[nH]c(=S)[nH]c(-c2ccccc2)c1Cc1c(O)ccc2ccccc12 |  | inactive | inactive |
| CN1CCCC1CCOC(C)(c1ccccc1)c1ccc(Cl)cc1 (stereo not given) | inactive | inactive | inactive |
| COc1cc(C(O)CO)ccc1O (stereo not given) | inactive | inactive | inactive |
| CCCn1c(=O)c2[nH]c(-c3ccc(S(=O)(=O)O)cc3)nc2n(CCC)c1=O | inactive |  | 11.2 µM (active) |
